# High-throughput results: PubChem, National Center for Advancing Translational Sciences (NCATS)
# ATXN2 expr inh = ATXN2 expression inhibition; HEK-293 ATXN2-luciferase reporter, luminescence, 24 h; Potency, µM (highest dose often 57 µM), usual class: inhibitors; actives 0.72% (n = 360,000); also: nearly all actives have a fitted effect of over 55% in size
#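 ATXN2-luciferase reporter cells (luciferase flanked by upstream and downstream ATXN2 gene portions) were treated 24 h at 37 °C with compounds at up to 57 uM. SteadyGlo luminescence gave expression; GF-AFC fluorescence gave viability.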
# S2 tox = viability counter-screen for ATXN expression inhibitors; S2 cells (HEK-293 line with an ATXN2-luciferase reporter) viability, CellTiter-Fluor protease fluorescence, 24 h; Potency, µM (top dose mostly 56.7 µM), most hits filed as cytotoxic; AID 651635; actives 0.49% (n = 400,000); also: nearly all actives have a fitted effect of over 40% in size
# HT1080 IDH1KD tx = kills HT-1080 cells with IDH1 knockdown; actives 2% (n = 360,000); AID 686971; Potency, µM (titrated, usually from 46.1 µM), most hits filed as cytotoxic; HT-1080 IDH1 knockdown viability, ATP luminescence, 48 h
#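 In this qHTS, HT-1080 cells depleted of IDH1 are exposed for 48 h at 37 °C to compound titrations. Toxicity is scored from CellTiter-Glo luminescence, with DMSO as full viability and medium alone as none.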
# KB-3-1 tox = kills parental KB-3-1 adenocarcinoma cells; Potency, µM (top dose mostly 46.1 µM), most hits filed as cytotoxic; AID 1347075; actives 1.4% (n = 400,000); KB-3-1 viability, CellTiter-Glo ATP luminescence, 72 h; also: nearly all actives have a fitted effect of over 60% in size
#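 Multi-concentration cytotoxicity screen in KB-3-1 cells grown in DMEM lacking phenol red with 10% FBS. After 72 h at 37 °C with compound, ATP-dependent luminescence was recorded.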
# HT1080-NT tox = kills 2HG-producing HT-1080-NT fibrosarcoma cells; Potency, µM (doses to about 46.1 µM), actives largely listed as cytotoxic; actives 1.6% (n = 360,000); HT-1080-NT fibrosarcoma viability, CellTiter-Glo ATP luminescence, 48 h;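 also: NT is the 2HG producing partner of a matched IDH1 knockdown line; nearly all actives have a fitted effect of over 55% in size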
#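 Toxicity toward the 2HG-producing NT line was scored as %Activity, normalised to DMSO and no-cell wells, from CellTiter-Glo luminescence after 48 hours' treatment.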
# KB-V1 MDR tox = KB-V1 MDR subline cytotoxicity; Potency, µM (series often up to 46.1 µM), hits mostly cytotoxic; KB-V1 MDR cells viability, CellTiter-Glo, 72 h; actives 3.4% (n = 400,000); also: nearly all actives have a fitted effect of over 60% in size
#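 qHTS viability screen in drug-selected KB-V1 MDR cells: 72 h compound treatment at 37 degrees C, ATP luminescence end point.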
# Numbers stand for hits; - = inactive; ? = inconclusive; . = no result shown; [ ] = another dose, or the depositor's remark. Shown are actives, neighbours in structure and some others; about 6.2% of the full set was active somewhere. Calls follow the shape of the dose curve; as a rule, active = well fitted curve in the direction sought with a large enough effect; inconclusive = small, poorly fitted or top-dose-only effect, or another doubt; inactive = no such curve, though single readings can be large; an effect the other way counts as inactive or inconclusive.
SMILES,ATXN2 expr inh,S2 tox,HT1080 IDH1KD tx,KB-3-1 tox,HT1080-NT tox,KB-V1 MDR tox
N/C(=N\OC(=O)N1CCOCC1)c1ccc(Cl)cc1,-,-,-,?,-,-
Cc1cc(C)c(Cn2c(C)c(CNCc3ccccc3C)c(C(=O)O)c2C)c(C)c1,-,?,.,-,.,-
O=C(CNc1ccccc1)N/N=C/c1c(O)ccc2ccccc12,7.1µM,-,12µM,16µM,10µM,-
COc1ccc(-c2ccc(=O)n(CC(=O)NC3CCc4ccccc43)n2)cc1OC (stereo not given),-,?,-,-,-,?
COc1cc(C(=O)N/N=C(\c2ccccc2)c2ccccn2)cc(OC)c1OC,2.5µM,-,?,?,?,-
O=C(NC1CCOCC1)c1ccc(-c2cc(-c3cn[nH]c3-c3ccccn3)ccn2)cc1,-,.,.,.,.,.
CCN1C(=O)CC(CC(=O)N2CCC(c3nc4ccc(F)cc4[nH]3)CC2)(c2ccccc2C)C1=O (stereo not given),.,-,.,.,.,.
CCOc1ccc(-c2nnc3n2N=C(c2ccc(OC)cc2)CS3)cc1,-,-,-,-,-,-
CCc1cc(=O)oc2cc(C)c(CN3CCCC(C)C3)c(O)c12 (stereo not given),-,-,-,-,-[9.24 µM],?
CCOc1ccc(N(CC(=O)NCc2ccc(C)cc2)S(=O)(=O)c2c(C)noc2C)cc1,-,-,.,-,.,-
COc1ccc(NC(=O)C(C)N2c3cccc4cccc(c34)S2(=O)=O)cc1OC (stereo not given),?,?,?,18µM,?,5.2µM
COc1ccc(-n2cc3ccc([N+](=O)[O-])cc3n2)cc1,-,?,-,5.8µM,-,?
COc1ccc(-n2c3c(c(=O)[nH]c2=O)C(C(F)(F)F)(C(F)(F)F)N=C(CC(C)C)N3)cc1,-,-,-,-,-,?
O=C(N[C@@H](Cc1ccccc1)C(=O)CCl)OCc1ccccc1,28µM,16µM,21µM,?,6.5µM,23µM
Cc1c(Cl)cccc1NC(=O)Nc1c[nH]c(=O)[nH]c1=O,-,-,.,-,.,-
O=C(c1cn(C2CCCN(Cc3cccc(Oc4ccccc4)c3)C2)nn1)N1CCCC1 (stereo not given),.,-,.,.,.,.
CC(C)OC(=O)NC(C)(C)COC(=O)Nc1cccc(Cl)c1,-,-,-,?,-,9.2µM
COc1ccccc1CNS(=O)(=O)c1ccc(-c2cc(C)no2)cc1,.,-,2.1µM,1.3µM,4.1µM,?
CNCc1ccccc1Sc1ccc(O)c(O)c1,-,-,?,-,-,23.1µM
Cc1nc(Nc2nc(-c3ccccc3)cc(=O)[nH]2)nc2ccccc12,-,?,18µM,?,?,?
CN(c1ccccc1C(=O)O)S(C)(=O)=O,-,-,-,-,-,-
c1ccc(-c2ccc(C3=Nn4c(nnc4-c4cc(-c5ccccc5)n[nH]4)SC3)cc2)cc1,-,-,17.8µM,?,?,16.4µM
Cc1ccc(OCCNC(=O)CNC(=O)Cc2cccc3ccccc23)cc1,.,.,.,-,.,-
O=C(c1noc2c1CCc1ccccc1-2)N1CCOCC1,-,-,-,-,-,16µM
COc1ccccc1NS(=O)(=O)c1cc(NC(=O)C2CCC2)ccc1N1CCCCC1,-,-,-,-,-,-
SMILES,ATXN2 expr inh,S2 tox,HT1080 IDH1KD tx,KB-3-1 tox,HT1080-NT tox,KB-V1 MDR tox
COc1cc(O)ccc1C1CC(=O)Nc2c1c(=O)nc(SCc1ccccc1C)n2C (stereo not given),-,-,.,-,.,-
CC1(C)N=C(N)N=C(N)N1c1ccc(CCCCc2ccccc2)cc1,.,?,0.73µM,?,?,-
O=C(NCc1cccc(C(F)(F)F)c1)C1CC(c2ccccc2F)=NO1 (stereo not given),-,-,?,-,?,-
COc1ccc(NC(=O)c2cc(Br)ccc2Cl)c(OC)c1,-,-,-,-,-,16.4µM
Cc1nn(-c2nnc(NCc3ccccc3)nn2)c(C)c1Br,-,?,-,8.2µM,-,21µM
CC(NC(=O)C12CC3CC(CC(C3)C1)C2)C(=O)NN=Cc1ccc([N+](=O)[O-])o1 (stereo not given),?,?,-,?,-,?
O=C(C[n+]1c2ccccc2cc2ccccc21)c1ccc(F)cc1,.,.,.,?,.,-
Cc1cc(C(=O)N2CCN(C/C=C/c3ccccc3)CC2)cs1,-,-,-,-,-,16.4µM
Cc1cc(Cl)c(OCCN2C(=O)NC(C)(C)C2=O)c(Br)c1,.,.,-,-,-,-
CCC(c1nnnn1-c1c(C)cccc1C)N1CCN(C/C=C/c2ccccc2)CC1 (stereo not given),-,?,?,?,18.4µM,?
COc1cc2c3nnc(-c4ccc(F)cc4)c-3cn(Cc3ccccc3F)c2cc1OC,20µM,-,?,14.6µM,?,-
CCn1c(C(=O)N2CCCC(C(=O)NCCCc3ccccc3)C2)cc2sccc21 (stereo not given),-,-,-,-,-,23µM
CCN(CC)CCCNC(=O)c1sc2nc(-c3ccc(F)cc3)cn2c1C,-,?,?,-,?,16µM
C=CCC1(CC=C)CCCN1C(=O)c1cc(COc2ccc(C)nc2)on1,.,?,2.91µM,?,20.6µM,-
CCOC(=O)N1CCc2c(sc(NCc3sccc3C)c2C(=O)Nc2ccc(OC)cc2OC)C1,14.1µM,-,.,-,.,-
COc1cc(/C=C2\CC/C(=C\c3cc(OC)c(O)c(OC)c3)C2=O)cc(OC)c1O,?,.,4.11µM,16.4µM,4.11µM,?
CC(C)C(=O)NC(NC(=S)Nc1cccc2cccnc12)C(Cl)(Cl)Cl (stereo not given),-,-,-,-,-,23.1µM
O=C(Cn1c(=O)n2nc(-c3cccc(F)c3)nc2c2ccccc21)N1CCN(c2ccc(F)cc2)CC1,-,-,.,-,.,-
CCOc1ccc(NC(=O)CN(C)C(=O)c2ccc3[nH]c4c(c3c2)CC(C)CC4)cc1OCC (stereo not given),-,-,-,-,-,-
COc1ccc(N2CCN(C(c3ccc(F)cc3)c3sc4nc(-c5ccco5)nn4c3O)CC2)cc1 (stereo not given),-,-,.,-,.,-
CCn1c(O)c(N=NC(=O)CNC(=O)Cc2ccccc2)c2ccccc21,-,-,-,-,-,-
CC(=O)c1c(C)[nH]c(C(=O)OCC(=O)Nc2ccc(Cl)c(S(=O)(=O)N(C)C)c2)c1C,.,13µM,23µM,?,?,?
O=C(CSc1nnc(Cn2nnc3ccccc32)o1)N(Cc1ccc(F)cc1)c1ccccc1,-,-,?,5.2µM,0.28µM,?
CCC(c1nnnn1-c1c(C)cccc1C)N1CCN(c2ccc(C(F)(F)F)cc2[N+](=O)[O-])CC1 (stereo not given),-,-,-,-,29.1µM,-
CCOc1ccc(CCNC(=O)c2cc3c(=O)[nH]c4ccc(C)cc4c3s2)cc1OCC,-,-,.,-,.,-
SMILES,ATXN2 expr inh,S2 tox,HT1080 IDH1KD tx,KB-3-1 tox,HT1080-NT tox,KB-V1 MDR tox
CC1CC(C)CN(Cc2nc(N)nc(Nc3ccc4ccccc4c3)n2)C1 (stereo not given),-,?,?,12µM,?,?
N=c1c2c(n(Cc3ccccc3)c3c1CCC3)CCC2,-,-,?,?,?,-
COc1ccc(N2CCN(CCCNC(=O)C3(S(=O)(=O)c4ccc(Cl)cc4)CC3)CC2)cc1,-,-,-,-,-,9.2µM
Nc1nonc1C(=O)N/N=C/c1cc(Br)ccc1O,-[11.3 µM],-,2.1µM,-,?,-
CCCCOc1ccc(CNC(=O)CN2CCSc3ccccc32)cc1,-,?,.,-,.,?
O=C(c1ccc2c(=O)n(-c3ccccc3)c(=S)[nH]c2c1)N1CCCCC1,-,-,-,7.3µM,-,?
